Tests used:
Assay in all cases: DAPPL (digital affinity profiling via proximity ligation, sequencing); 10 mM Tris-HCl pH 7.5, 50 mM NaCl, 1 mM DTT, 4% glycerol, room temperature, 30 min; GST-TFs on glutathione beads, 16-mer random dsDNA library, 0.1% formaldehyde crosslink after washing; high values mean tight binding
FLI1 = target: T1, FLI1 (Homo sapiens, UniProt Q01543 1-452); conditions: protein: recombinant; tags: N-terminal GST; dsDNA, one strand shown
T1 sequence: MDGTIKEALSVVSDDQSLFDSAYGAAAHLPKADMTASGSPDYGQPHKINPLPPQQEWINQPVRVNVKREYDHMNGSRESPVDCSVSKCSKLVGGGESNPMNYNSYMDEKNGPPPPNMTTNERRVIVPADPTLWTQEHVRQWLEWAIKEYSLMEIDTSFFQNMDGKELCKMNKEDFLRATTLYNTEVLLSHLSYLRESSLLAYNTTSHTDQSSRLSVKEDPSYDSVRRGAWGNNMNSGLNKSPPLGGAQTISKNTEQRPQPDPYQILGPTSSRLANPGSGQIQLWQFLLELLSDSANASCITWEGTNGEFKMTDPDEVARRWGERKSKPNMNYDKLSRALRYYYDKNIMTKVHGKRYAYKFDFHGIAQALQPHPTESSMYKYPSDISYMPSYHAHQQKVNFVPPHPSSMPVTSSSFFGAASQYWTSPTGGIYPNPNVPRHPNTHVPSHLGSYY
Outline: (§1)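 In yeast, human transcription factors were expressed with a GST fusion, then pulled down on glutathione beads and given DNA barcodes. Pooled with a tag-only sample, they were exposed to 200 nmole of a 16-mer random double-stranded DNA library (Tris/NaCl/DTT/glycerol buffer, room temperature, 30 min), washed, crosslinked with 0.1% formaldehyde, proximity-ligated using BsaI/T4 ligase for 1 h at 37 °C, PCR-amplified and read on an Illumina NextSeq500. Each hexamer's frequency of reads for a factor, divided by the matching frequency for the tag-only sample, gives the binding signal.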

ELK1 = target: T2, ELK1 (Homo sapiens, UniProt P19419 1-428); conditions: protein: recombinant; tags: N-terminal GST; dsDNA, one strand shown
T2 sequence: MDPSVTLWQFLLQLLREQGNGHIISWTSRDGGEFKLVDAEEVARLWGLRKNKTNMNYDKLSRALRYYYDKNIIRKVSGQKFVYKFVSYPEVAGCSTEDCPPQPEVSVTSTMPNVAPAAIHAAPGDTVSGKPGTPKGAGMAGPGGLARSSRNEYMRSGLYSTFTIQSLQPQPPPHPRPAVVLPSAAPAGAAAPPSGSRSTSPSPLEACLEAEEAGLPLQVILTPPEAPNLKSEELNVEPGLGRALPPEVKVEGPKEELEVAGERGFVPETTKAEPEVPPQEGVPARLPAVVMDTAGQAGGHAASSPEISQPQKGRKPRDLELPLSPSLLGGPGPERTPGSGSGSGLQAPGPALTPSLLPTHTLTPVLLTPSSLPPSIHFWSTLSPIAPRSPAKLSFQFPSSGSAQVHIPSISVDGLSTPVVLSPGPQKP
Outline: as §1

GABPA = target: T3, GABPA (Homo sapiens, UniProt Q06546 1-454); conditions: protein: recombinant; tags: N-terminal GST; dsDNA, one strand shown
T3 sequence: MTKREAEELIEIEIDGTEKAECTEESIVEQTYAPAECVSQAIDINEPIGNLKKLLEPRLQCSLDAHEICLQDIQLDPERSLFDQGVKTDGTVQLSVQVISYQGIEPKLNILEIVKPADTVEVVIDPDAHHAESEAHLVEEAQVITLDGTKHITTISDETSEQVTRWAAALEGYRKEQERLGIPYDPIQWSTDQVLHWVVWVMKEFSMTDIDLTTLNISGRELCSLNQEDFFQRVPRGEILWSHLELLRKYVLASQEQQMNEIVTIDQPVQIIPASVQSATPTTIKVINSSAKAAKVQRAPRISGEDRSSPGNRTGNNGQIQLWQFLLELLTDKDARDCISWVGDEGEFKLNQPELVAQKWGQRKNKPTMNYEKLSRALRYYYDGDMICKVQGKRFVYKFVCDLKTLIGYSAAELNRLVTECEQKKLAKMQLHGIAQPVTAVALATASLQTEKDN
Outline: as §1

ERG = target: T4, ERG (Homo sapiens, UniProt P11308 1-479); conditions: protein: recombinant; tags: N-terminal GST; dsDNA, one strand shown
T4 sequence: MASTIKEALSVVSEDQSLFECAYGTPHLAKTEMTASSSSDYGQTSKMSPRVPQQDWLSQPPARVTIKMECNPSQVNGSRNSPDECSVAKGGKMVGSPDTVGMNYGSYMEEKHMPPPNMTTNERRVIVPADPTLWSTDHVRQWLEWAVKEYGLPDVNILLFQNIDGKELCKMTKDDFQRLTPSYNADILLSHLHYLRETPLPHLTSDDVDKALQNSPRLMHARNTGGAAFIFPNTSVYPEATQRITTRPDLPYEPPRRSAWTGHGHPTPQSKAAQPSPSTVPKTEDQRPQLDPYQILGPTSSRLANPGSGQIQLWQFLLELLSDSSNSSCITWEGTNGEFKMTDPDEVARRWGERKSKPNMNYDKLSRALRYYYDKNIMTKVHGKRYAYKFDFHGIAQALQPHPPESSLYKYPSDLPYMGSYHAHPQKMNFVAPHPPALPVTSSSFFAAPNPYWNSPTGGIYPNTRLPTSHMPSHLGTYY
Outline: as §1

ELF1 = ELF1 (Homo sapiens, UniProt P32519 1-619); conditions: protein: recombinant; tags: N-terminal GST; dsDNA, one strand shown
Outline: as §1

EHF = target: T5, EHF (Homo sapiens, UniProt Q9NZC4 1-300); conditions: protein: recombinant; tags: N-terminal GST; dsDNA, one strand shown
T5 sequence: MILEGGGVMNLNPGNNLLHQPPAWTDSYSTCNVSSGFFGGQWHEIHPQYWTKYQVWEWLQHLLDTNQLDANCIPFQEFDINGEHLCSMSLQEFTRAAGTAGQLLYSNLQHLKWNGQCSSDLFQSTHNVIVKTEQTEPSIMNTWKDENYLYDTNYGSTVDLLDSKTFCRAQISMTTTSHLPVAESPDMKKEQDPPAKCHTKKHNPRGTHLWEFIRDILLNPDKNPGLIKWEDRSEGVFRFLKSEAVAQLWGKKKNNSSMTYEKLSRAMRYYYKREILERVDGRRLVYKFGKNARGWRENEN
Outline: as §1

SPI1 = SPI1 (Homo sapiens, UniProt P17947 1-270); conditions: protein: recombinant; tags: N-terminal GST; dsDNA, one strand shown
Outline: as §1

SPIB = SPIB (Homo sapiens, UniProt Q01892 1-262); conditions: protein: recombinant; tags: N-terminal GST; dsDNA, one strand shown
Outline: as §1

ELK3 = target: T6, ELK3 (Homo sapiens, UniProt P41970 1-407); conditions: protein: recombinant; tags: N-terminal GST; dsDNA, one strand shown
T6 sequence: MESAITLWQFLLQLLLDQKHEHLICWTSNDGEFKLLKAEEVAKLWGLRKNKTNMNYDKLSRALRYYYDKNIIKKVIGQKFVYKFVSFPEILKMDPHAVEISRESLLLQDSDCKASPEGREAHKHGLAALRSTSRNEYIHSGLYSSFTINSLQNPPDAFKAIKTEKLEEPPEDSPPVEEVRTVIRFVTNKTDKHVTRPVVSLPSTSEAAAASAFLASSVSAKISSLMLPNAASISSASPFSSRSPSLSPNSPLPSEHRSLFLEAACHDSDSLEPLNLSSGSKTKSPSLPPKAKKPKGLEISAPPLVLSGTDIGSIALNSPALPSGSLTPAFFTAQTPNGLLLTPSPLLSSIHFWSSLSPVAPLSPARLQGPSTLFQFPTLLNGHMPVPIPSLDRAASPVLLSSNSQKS
Outline: as §1

FEV = target: T7, FEV (Homo sapiens, UniProt Q99581 1-238); conditions: protein: recombinant; tags: N-terminal GST; dsDNA, one strand shown
T7 sequence: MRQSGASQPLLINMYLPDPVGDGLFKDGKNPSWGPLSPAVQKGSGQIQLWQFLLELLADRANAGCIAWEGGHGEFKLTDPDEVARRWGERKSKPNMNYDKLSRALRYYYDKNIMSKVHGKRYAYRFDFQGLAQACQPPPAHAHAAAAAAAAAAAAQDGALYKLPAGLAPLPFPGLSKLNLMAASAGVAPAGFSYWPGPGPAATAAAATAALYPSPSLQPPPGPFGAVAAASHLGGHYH
Outline: as §1

ETV5 = ETV5 (Homo sapiens, UniProt P41161 1-510); conditions: protein: recombinant; tags: N-terminal GST; dsDNA, one strand shown
Outline: as §1

HSF1 = HSF1 (Homo sapiens, UniProt Q00613 1-529); conditions: protein: recombinant; tags: N-terminal GST; chain copies: 3; dsDNA, one strand shown
Outline: as §1

SPIC = target: T8, SPIC (Homo sapiens, UniProt Q8N5J4 1-248); conditions: protein: recombinant; tags: N-terminal GST; dsDNA, one strand shown
T8 sequence: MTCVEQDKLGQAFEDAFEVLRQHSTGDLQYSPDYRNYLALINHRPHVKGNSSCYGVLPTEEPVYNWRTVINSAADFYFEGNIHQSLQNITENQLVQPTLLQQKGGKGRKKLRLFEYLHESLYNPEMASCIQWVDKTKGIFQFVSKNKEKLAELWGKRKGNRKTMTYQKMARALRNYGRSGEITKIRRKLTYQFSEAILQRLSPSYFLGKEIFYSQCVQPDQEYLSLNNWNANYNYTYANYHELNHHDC
Outline: as §1

ELF4 = ELF4 (Homo sapiens, UniProt Q99607 1-663); conditions: protein: recombinant; tags: N-terminal GST; dsDNA, one strand shown
Outline: as §1

ELK4 = target: T9, ELK4 (Homo sapiens, UniProt P28324-2 1-405); conditions: protein: recombinant; tags: N-terminal GST; dsDNA, one strand shown
T9 sequence: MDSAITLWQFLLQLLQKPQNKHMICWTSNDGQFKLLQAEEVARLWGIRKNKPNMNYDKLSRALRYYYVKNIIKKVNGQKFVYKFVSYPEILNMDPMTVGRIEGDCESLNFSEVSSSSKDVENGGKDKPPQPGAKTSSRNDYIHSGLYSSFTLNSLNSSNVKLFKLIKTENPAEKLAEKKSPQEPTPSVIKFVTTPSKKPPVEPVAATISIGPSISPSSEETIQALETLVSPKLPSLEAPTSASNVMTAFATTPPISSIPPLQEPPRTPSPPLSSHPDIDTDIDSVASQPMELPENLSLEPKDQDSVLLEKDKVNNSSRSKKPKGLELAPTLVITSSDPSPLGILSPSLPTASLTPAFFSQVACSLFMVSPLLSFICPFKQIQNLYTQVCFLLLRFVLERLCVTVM
Outline: as §1

ETV2 = target: T10, ETV2 (Homo sapiens, UniProt O00321 1-342); conditions: protein: recombinant; tags: N-terminal GST; dsDNA, one strand shown
T10 sequence: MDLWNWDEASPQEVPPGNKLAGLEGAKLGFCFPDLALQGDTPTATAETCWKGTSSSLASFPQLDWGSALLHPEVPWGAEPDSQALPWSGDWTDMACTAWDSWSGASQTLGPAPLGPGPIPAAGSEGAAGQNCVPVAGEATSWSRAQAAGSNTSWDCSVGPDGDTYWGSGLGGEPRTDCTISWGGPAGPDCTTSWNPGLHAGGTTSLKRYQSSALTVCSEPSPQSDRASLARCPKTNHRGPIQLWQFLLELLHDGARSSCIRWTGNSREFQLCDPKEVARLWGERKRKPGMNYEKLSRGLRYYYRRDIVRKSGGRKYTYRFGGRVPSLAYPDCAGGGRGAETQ
Outline: as §1

ELF3 = target: T11, ELF3 (Homo sapiens, UniProt P78545 1-371); conditions: protein: recombinant; tags: N-terminal GST; dsDNA, one strand shown
T11 sequence: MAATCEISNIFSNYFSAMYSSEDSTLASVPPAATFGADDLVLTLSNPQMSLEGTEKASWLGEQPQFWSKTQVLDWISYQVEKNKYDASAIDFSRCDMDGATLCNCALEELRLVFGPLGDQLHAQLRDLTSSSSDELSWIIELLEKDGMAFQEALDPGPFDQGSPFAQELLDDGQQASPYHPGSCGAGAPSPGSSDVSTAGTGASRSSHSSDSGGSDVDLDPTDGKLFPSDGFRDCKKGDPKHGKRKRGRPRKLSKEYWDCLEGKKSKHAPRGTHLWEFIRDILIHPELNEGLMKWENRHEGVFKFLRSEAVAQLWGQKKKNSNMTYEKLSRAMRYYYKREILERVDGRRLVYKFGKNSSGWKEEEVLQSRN
Outline: as §1

CRX = CRX (Homo sapiens, UniProt O43186 1-299); conditions: protein: recombinant; tags: N-terminal GST; dsDNA, one strand shown
Outline: as §1

ETV1 = ETV1 (Homo sapiens, UniProt P50549 1-477); conditions: protein: recombinant; tags: N-terminal GST; dsDNA, one strand shown
Outline: as §1

Chain of HSF1 (Q00613 whole entry): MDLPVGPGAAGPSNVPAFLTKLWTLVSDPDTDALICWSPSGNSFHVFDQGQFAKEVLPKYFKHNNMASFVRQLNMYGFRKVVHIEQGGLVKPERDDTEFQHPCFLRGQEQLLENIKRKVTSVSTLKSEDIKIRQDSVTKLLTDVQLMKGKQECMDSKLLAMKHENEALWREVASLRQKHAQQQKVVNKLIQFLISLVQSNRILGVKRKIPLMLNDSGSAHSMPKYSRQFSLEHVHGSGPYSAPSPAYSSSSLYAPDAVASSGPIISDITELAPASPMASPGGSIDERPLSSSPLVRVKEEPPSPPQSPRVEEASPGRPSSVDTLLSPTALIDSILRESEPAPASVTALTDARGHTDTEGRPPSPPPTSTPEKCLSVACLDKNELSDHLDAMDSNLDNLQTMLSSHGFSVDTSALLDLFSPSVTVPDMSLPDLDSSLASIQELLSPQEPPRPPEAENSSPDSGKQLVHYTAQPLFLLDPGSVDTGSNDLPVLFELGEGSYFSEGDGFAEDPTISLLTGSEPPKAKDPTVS
Chain of ETV5 (P41161 whole entry): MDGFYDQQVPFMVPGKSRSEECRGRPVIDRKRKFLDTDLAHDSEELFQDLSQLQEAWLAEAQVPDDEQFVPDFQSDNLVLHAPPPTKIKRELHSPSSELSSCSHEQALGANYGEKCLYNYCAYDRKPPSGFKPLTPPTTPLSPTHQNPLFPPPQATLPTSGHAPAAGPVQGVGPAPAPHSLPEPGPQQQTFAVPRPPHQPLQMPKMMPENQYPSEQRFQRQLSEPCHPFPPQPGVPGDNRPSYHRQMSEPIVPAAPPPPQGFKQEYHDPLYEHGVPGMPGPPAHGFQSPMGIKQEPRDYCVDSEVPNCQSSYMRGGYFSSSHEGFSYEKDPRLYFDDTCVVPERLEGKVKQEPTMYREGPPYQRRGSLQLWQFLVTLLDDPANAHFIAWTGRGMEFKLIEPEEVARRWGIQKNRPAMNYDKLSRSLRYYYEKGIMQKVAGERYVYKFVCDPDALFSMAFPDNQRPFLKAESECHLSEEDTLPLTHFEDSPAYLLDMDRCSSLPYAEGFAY
Chain of ELF1 (P32519 whole entry): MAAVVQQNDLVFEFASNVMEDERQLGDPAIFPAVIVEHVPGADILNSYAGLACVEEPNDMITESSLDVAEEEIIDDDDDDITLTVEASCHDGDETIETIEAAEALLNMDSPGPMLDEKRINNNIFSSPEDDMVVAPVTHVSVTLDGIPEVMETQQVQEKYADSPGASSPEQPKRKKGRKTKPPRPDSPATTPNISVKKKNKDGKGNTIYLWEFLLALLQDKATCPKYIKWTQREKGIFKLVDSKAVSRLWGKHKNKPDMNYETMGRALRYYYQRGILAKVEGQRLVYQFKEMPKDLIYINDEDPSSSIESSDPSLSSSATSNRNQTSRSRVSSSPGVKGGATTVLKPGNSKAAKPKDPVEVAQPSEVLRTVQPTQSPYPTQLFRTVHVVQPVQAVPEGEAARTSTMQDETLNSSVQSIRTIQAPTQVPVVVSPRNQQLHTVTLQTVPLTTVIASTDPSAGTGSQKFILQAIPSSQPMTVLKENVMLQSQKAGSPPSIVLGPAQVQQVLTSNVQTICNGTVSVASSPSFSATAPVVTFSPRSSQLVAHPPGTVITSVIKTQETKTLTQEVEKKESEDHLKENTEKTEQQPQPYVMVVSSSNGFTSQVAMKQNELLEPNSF
Chain of CRX (O43186 whole entry): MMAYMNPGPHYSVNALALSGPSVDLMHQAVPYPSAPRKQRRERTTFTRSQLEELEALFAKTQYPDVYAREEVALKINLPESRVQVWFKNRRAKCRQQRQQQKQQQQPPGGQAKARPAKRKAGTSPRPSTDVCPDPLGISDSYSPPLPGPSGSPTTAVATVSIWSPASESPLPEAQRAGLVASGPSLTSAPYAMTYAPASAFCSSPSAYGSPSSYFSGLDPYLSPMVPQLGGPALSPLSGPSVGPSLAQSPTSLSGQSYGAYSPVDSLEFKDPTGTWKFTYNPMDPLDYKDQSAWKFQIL
Chain of ETV1 (P50549 whole entry): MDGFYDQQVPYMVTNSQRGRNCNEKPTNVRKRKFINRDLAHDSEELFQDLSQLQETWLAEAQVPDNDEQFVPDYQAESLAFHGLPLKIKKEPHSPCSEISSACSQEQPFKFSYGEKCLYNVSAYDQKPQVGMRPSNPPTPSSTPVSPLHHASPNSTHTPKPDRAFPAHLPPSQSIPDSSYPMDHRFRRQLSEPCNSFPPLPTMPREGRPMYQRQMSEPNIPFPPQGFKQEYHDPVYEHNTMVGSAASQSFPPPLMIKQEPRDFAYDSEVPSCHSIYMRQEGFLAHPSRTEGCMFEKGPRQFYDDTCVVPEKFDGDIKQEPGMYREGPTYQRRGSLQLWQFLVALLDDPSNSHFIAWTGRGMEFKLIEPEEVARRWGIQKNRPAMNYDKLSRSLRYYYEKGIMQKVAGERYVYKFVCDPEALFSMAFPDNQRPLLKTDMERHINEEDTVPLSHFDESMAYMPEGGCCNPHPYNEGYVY
Chain of ELF4 (Q99607 whole entry): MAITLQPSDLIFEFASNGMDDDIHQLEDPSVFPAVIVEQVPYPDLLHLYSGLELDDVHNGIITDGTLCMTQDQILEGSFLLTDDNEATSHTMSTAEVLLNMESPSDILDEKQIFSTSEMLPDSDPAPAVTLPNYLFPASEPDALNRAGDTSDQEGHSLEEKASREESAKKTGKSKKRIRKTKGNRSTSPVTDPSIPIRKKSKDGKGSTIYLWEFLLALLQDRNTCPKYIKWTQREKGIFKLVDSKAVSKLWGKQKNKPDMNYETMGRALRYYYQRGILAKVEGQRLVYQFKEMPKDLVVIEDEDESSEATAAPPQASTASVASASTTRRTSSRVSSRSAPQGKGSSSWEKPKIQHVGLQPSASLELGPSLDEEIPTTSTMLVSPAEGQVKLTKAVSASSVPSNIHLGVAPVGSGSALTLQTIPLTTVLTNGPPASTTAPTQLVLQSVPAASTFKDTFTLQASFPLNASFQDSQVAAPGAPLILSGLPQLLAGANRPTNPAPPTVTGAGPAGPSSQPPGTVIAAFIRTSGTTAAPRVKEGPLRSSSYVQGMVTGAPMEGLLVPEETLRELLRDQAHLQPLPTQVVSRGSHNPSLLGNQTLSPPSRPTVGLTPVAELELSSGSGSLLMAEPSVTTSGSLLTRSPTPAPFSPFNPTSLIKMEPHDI
Chain of SPIB (Q01892 whole entry): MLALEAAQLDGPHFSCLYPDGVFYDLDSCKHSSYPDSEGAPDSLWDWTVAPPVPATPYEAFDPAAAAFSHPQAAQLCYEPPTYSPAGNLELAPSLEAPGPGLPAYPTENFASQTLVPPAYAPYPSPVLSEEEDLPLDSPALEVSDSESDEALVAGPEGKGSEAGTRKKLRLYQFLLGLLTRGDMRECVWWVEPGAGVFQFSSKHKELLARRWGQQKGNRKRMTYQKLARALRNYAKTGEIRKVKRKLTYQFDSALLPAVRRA

## TCCATA
FLI1
  binding signal: 1.33 fold enrichment (6-mer frequency, TF over GST control)
ELK1
  binding signal: 1.3 fold enrichment (6-mer frequency, TF over GST control)
GABPA
  binding signal: 1.18 fold enrichment (6-mer frequency, TF over GST control)
ERG
  binding signal: 1.25 fold enrichment (6-mer frequency, TF over GST control)
ELF1
  binding signal: 1.23 fold enrichment (6-mer frequency, TF over GST control)
EHF
  binding signal: 1.24 fold enrichment (6-mer frequency, TF over GST control)
SPI1
  binding signal: 1.18 fold enrichment (6-mer frequency, TF over GST control)
SPIB
  binding signal: 1.21 fold enrichment (6-mer frequency, TF over GST control)
ELK3
  binding signal: 1.35 fold enrichment (6-mer frequency, TF over GST control)
FEV
  binding signal: 1.21 fold enrichment (6-mer frequency, TF over GST control)
ETV5
  binding signal: 1.3 fold enrichment (6-mer frequency, TF over GST control)
HSF1
  binding signal: 1.44 fold enrichment (6-mer frequency, TF over GST control)
SPIC
  binding signal: 1.3 fold enrichment (6-mer frequency, TF over GST control)
ELF4
  binding signal: 1.2 fold enrichment (6-mer frequency, TF over GST control)
ELK4
  binding signal: 1.25 fold enrichment (6-mer frequency, TF over GST control)
ETV2
  binding signal: 1.19 fold enrichment (6-mer frequency, TF over GST control)
ELF3
  binding signal: 1.11 fold enrichment (6-mer frequency, TF over GST control)
CRX
  binding signal: 1.48 fold enrichment (6-mer frequency, TF over GST control)
ETV1
  binding signal: 1.32 fold enrichment (6-mer frequency, TF over GST control)

Source: paper PMC7862700, “An all-to-all approach to the identification of sequence-specific readers for epigenetic DNA modifications on cytosine”
